In PubChem BioAssay AID2073 (Sanford-Burnham Center for Chemical Genomics, 2009):
Out of some 290,000 compounds screened, about 570 (0.2%) were called active. Not shown: some 1% with an inconclusive outcome. No stated cut-off is given here; in the data, active means inhibition mostly above about 51% (no sharp cut-off); inconclusive means no clear call, values can overlap the other calls; inactive means mostly below about 53%. The list comes from a sample in which actives are over-represented; it also holds similar structures and randomly drawn compounds.

Molecular target: Voltage-dependent N-type calcium channel subunit alpha-1B (Homo sapiens) (UniProt Q00975)
Test: inhibitors of Mint1-CaV2.2 protein interaction, biochemical, HTRF (AID 2073)
Conditions: at 20 µM, stronger effect = higher value

Sequence of Voltage-dependent N-type calcium channel subunit alpha-1B (Homo sapiens) (Q00975 whole entry, looked up): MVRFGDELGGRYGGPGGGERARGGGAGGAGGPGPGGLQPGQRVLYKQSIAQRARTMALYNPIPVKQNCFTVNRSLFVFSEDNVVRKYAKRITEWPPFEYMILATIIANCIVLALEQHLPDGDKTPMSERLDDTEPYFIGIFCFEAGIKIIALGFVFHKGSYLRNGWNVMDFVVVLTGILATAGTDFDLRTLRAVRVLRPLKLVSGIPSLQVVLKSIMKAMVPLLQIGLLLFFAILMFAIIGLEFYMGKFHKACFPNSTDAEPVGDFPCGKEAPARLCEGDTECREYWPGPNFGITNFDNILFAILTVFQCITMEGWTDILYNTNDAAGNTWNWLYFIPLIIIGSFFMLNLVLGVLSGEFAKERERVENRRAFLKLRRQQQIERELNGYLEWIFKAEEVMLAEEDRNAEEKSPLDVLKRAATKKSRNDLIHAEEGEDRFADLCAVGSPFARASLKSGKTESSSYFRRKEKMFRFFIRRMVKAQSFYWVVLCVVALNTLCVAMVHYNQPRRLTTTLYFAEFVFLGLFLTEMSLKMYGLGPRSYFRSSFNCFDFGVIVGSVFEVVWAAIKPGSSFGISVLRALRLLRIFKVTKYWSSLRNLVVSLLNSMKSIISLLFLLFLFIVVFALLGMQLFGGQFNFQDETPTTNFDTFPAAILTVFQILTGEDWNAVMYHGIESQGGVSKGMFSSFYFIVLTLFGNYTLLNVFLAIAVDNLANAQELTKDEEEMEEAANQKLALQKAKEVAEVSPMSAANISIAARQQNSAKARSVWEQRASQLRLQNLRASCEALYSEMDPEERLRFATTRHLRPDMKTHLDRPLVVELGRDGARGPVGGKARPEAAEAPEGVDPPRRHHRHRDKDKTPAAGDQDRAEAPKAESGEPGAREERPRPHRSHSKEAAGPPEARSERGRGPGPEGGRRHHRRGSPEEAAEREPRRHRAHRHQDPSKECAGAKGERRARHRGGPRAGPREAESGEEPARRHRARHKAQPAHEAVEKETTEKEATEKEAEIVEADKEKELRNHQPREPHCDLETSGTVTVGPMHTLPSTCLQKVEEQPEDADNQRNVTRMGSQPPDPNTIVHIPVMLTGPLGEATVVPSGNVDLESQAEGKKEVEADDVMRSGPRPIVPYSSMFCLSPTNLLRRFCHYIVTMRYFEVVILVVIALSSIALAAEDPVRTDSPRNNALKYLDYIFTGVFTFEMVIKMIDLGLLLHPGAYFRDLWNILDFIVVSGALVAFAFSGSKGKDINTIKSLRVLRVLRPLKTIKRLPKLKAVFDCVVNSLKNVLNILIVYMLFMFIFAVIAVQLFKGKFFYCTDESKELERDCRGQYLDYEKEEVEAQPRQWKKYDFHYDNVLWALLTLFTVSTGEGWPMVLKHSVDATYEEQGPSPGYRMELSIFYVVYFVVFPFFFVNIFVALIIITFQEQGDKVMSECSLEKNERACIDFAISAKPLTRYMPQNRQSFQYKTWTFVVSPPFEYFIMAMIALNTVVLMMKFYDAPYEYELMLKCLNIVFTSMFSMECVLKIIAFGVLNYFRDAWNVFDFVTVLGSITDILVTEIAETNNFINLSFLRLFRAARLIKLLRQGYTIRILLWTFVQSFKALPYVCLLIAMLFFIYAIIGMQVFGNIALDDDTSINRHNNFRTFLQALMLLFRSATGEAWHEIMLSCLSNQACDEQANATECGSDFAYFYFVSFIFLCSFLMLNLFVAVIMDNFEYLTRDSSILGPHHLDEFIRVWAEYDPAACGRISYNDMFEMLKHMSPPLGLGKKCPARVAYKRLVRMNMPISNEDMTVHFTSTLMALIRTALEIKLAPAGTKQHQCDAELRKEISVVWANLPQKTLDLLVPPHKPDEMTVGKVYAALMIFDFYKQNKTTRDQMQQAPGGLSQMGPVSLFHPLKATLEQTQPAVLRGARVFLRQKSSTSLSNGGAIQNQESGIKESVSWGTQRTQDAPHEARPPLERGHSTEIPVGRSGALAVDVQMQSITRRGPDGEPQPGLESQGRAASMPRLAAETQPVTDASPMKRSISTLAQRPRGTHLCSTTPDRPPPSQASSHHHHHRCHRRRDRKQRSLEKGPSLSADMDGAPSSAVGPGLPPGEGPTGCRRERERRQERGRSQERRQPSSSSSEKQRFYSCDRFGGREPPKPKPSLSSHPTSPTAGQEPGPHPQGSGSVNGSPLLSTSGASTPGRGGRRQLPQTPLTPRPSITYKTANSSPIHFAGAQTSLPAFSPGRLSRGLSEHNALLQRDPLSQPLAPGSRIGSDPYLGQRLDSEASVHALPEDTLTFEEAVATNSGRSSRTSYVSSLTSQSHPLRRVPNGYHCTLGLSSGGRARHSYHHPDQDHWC

Question: Which inhibition does the source give for NC(=O)C1CCN(CC(=O)c2c[nH]c3ccc(F)cc23)CC1 here?
Answer: 1.6% (inactive)

Question: With N#C/C(=C\c1ccc(C(=O)O)cc1)c1nc2sc3c(c2c(=O)[nH]1)CCCC3 as the compound, how does the inhibition read?
Answer: 73.5% (active)

Question: Which inhibition does the source give for CCOc1ccc2nc(Nc3nc4ccc(NC(C)=O)cc4s3)sc2c1 here?
Answer: 55% (active)

Question: Which inhibition does the source give for O=C(c1ccc(COc2ccc(F)cc2)o1)n1cc(Br)cn1 here?
Answer: 8% (inactive)

Question: How did the inhibition turn out when COc1ccc(/C=C(\NC(=O)/C=C/c2ccco2)C(=O)NCCc2nc3ccccc3[nH]2)cc1 was run?
Answer: 52.5% (active)

Question: For Cc1ccc(-c2cc(-c3ccco3)c3c(N)c(C(=O)NN)oc3n2)cc1, which inhibition is on record?
Answer: 55.5% (inactive)

Question: And the inhibition (measured here: average of repeat tests)?
Answer: 31.3%

Question: How did the inhibition turn out when Cc1ccc(-c2cnn(-c3cccc([N+](=O)[O-])c3)c2N)cc1 was run?
Answer: 22.4% (inactive)

Question: For CC(C)CC(=O)N1CC(C)N(C(=O)CC(C)C)CC1C (stereo not given), which inhibition is on record?
Answer: 4.2% (inactive)

Question: With Cc1cc2oc(=O)cc(CN3CCCCC3C)c2cc1C (stereo not given) as the compound, how does the inhibition read?
Answer: 2.6% (inactive)

Question: NC1=NC[C@@H](Cc2ccc(O)cc2)N1CCc1cccc(F)c1 was tested. Which inhibition did it give?
Answer: 16.7% (inactive)

Question: With CCS(=O)(=O)N1CCCC(C(=O)N2CCc3ccccc3C2)C1 (stereo not given) as the compound, how does the inhibition read?
Answer: 0% (inactive)

Question: Which inhibition does the source give for Cc1ccc(NC(=S)Nc2cccc3cnccc23)cc1 here?
Answer: 21.8% (inactive)

Question: O=c1cnnc(Nc2cccc(C(F)(F)F)c2)[nH]1 was tested. Which inhibition did it give?
Answer: 2.4% (inactive)

Question: With N/C(=N\C(=S)Nc1ccccc1)c1ccccc1 as the compound, how does the inhibition read?
Answer: 5.2% (inactive)

Question: Which inhibition does the source give for CCOc1ccc(C(=O)NC(=S)NCCCN2CCOCC2)cc1 here?
Answer: -2.3% (inactive)

Question: O=[N+]([O-])c1ccc(-c2cnc3ccccc3n2)cc1 was tested. Which inhibition did it give?
Answer: 6.2% (inactive)

Question: How did the inhibition turn out when Cc1cc(C(=O)COc2cccnc2[N+](=O)[O-])c(C)n1Cc1cccs1 was run?
Answer: 34% (inactive)

Question: How did the inhibition turn out when CN1CCN(c2ccccc2NC(=O)c2cccc(OCc3ccccc3)c2)CC1 was run?
Answer: 19% (inactive)

Question: With Cc1cc(C)cc(NC(=O)CCC(=O)N2CCSc3ccccc32)c1 as the compound, how does the inhibition read?
Answer: -4.1% (inactive)

Question: How did the inhibition turn out when COCCn1c(=NC(=O)c2cc(Cl)sc2Cl)sc2cc(S(N)(=O)=O)ccc21 was run?
Answer: 38.7% (inactive)

Question: How did the inhibition turn out when C(=C\c1ccco1)/c1nc2ccccc2[nH]1 was run?
Answer: 65.6% (active)

Question: With C/C(=N\NC(=O)c1ccccc1Cl)c1ccccn1 as the compound, how does the inhibition read?
Answer: 16.3% (inactive)

Question: Which inhibition does the source give for COc1cc(C2c3c([nH]c(=O)[nH]c3=O)Nc3ccc4ccccc4c32)cc(OC)c1OC (stereo not given) here?
Answer: 82.8% (active)

Question: Which inhibition does the source give for O=C(COC(=O)c1ccc(S(=O)(=O)Nc2ccccc2)cc1)NCc1ccco1 here?
Answer: -1.1% (inactive)

Question: Which inhibition does the source give for COCCNC(=O)C(c1ccc(OC)cc1)N(CCOC)C(=O)CCC(=O)Nc1nccs1 (stereo not given) here?
Answer: -3.6% (inactive)

Question: Which inhibition does the source give for CCC(C(=O)NC1CC1)n1nc(C)c2c(C)n(-c3ccc(C)cc3)nc2c1=O (stereo not given) here?
Answer: 9.6% (inactive)

Question: Which inhibition does the source give for CC(C)Oc1cccc(C(=O)C2CCCN(C(=O)c3ccsc3)C2)c1 (stereo not given) here?
Answer: -8.4% (inactive)

Question: For CCOc1ccccc1-c1c2cc(O)c(=O)cc-2oc2cc(O)c(O)cc12, which inhibition is on record?
Answer: 24.8% (inactive)

Question: Which inhibition does the source give for C/C(=N\NC(=O)c1cccs1)c1ccc(C(=O)O)s1 here?
Answer: 12.5% (inactive)
